Data on 9 compounds can be found in PubChem BioAssay.

Assay [1] concerns PRMT1 (protein arginine N-methyltransferase 1). As to the kind of experiment: PRMT1 binders on small-molecule microarrays, primary screen, biochemical, small-molecule microarray, 635 nm fluorescence (AID 1088).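 Further: binding of Prmt1 protein to compounds spotted on small-molecule microarray slides.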 The settings on record: small-molecule microarray binding, higher = more signal.
Assay [2] is described as follows: yeast growth modulation, basal conditions, primary screen, YJM789 clinical isolate, OD600, 24 h (AID 1089).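 Further: growth of clinical yeast isolate S. cerevisiae YJM 789 seeded 1000 cells per well; test concentration not given here.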 As to conditions: S. cerevisiae YJM789 growth, higher = more signal, called active from +8 up or from −8 down.
Assay [3] in a line: fission yeast growth modulation, primary screen, strain 972, OD600, 24 h, no modulator (AID 1090).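 Further: basal condition with compound alone and no growth modifier present; test concentration not given here.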 As to conditions: S. pombe 972 growth, higher = more signal, called active from +8 up or from −8 down.
The nature of assay [4]: S. cerevisiae growth modulation with rapamycin, primary screen, strain BY4716, OD600, 96 h (AID 1091). Further: test concentration not given here. The settings on record: higher = more signal, called active from +8 up or from −8 down.
The target of assay [5] is Torsin-1A-interacting protein 2 (Homo sapiens) (UniProt Q8NFQ8). The assay is described as follows: LULL1 binders on small-molecule microarray, primary screen, cell lysate, human LULL1 lysate, 635/667 nm fluorescence (AID 1092).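 Further: probe is lysate of COS7 cells overexpressing human LULL1; score merges per-feature 667 nm fluorescence with signal-to-noise.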 The settings on record: hLULL1 lysate binding, 635 nm fluorescence, higher = more signal.
Chain of Torsin-1A-interacting protein 2 (Homo sapiens) (Q8NFQ8 whole entry, looked up): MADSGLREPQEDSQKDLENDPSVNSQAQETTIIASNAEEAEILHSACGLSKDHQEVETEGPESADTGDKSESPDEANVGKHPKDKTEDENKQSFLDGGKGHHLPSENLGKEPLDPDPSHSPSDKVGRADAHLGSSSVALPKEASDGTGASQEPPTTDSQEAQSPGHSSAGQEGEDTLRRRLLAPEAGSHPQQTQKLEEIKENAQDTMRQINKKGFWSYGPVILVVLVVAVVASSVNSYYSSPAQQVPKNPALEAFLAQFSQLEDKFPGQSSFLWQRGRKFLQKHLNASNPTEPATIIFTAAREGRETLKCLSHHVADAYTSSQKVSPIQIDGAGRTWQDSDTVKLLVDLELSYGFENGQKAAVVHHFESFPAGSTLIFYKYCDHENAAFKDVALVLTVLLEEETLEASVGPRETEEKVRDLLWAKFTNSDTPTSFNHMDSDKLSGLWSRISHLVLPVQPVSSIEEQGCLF
The nature of assay [6]: E. coli growth modulation, two-sided OD650, primary screen, E. coli filamentation project, strain DRC41, 24 h (AID 1093).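 Further: MC1000 strain lacking acrAB efflux and sulA so SOS filamentation is blocked; test concentration not given here.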 As to conditions: OD650, 24 h, higher = more signal, called active from +8 up or from −8 down.
Assay [7] is described as follows: small-molecule microarray binders of probe aLefty2, primary screen, biochemical, biotinylated probe, 635/667 nm fluorescence (AID 1094).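 Further: score merges spot fluorescence near 667 nm with spot signal-to-noise ratio.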 As to conditions: higher = more signal.
Assay [8] concerns Noggin (protein binding on small-molecule microarray). As to the kind of experiment: Noggin binders on small-molecule microarray, primary screen, biochemical, 635/667 nm fluorescence (AID 1095).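 Further: score merges 667 nm feature fluorescence with signal to noise over triplicate slides.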 The settings on record: 635 nm fluorescence, higher = more signal.
Assay [9] has as its target Neurogenic locus notch homolog protein 3 (Homo sapiens) (UniProt Q9UM47). The assay is described as follows: NOTCH3 binders on small-molecule microarray, primary screen, biochemical, 635/667 nm fluorescence (AID 1096). The settings on record: NOTCH3 binding, 635 nm fluorescence, higher = more signal.
Assay [10] can be described thus: small-molecule microarray binders of probe aEGFR, primary screen, biochemical, biotinylated probe, 635/667 nm fluorescence (AID 1097).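 Further: probe is a biotinylated anti-EGFR antibody binding compounds printed on slides; score combines fluorescence near 667 nm and signal to noise of each spot.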 As to conditions: higher = more signal.
The subject of assay [11] is Plasmodium falciparum Sir2 (PF13_0152, Sir2A). As to the kind of experiment: pfSir2 binders on small-molecule microarrays, primary screen, biochemical, small-molecule microarray, 635 nm fluorescence (AID 1098).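 Further: score merges spot fluorescence intensity with its signal-to-noise ratio.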 As to conditions: small-molecule microarray binding, fluorescence 635 nm; higher = more signal.
Assay [12] in a line: small-molecule microarray binders of probe aDKK1, primary screen, biochemical, biotinylated probe, 635/667 nm fluorescence (AID 1099).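 Further: score merges 667nm spot fluorescence with signal to noise across triplicate slides; reference of the scale not given here.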 As to conditions: higher = more signal.
Assay [13] is described as follows: small-molecule microarray binders of probe aCHRDL2, primary screen, biochemical, biotinylated probe, 635/667 nm fluorescence (AID 1100). The settings on record: higher = more signal.
Assay [14] can be described thus: splicing luciferase reporter signal modulators, primary screen, spliceosome inhibition project, cell-based, HEK293, splice +/- reporter (AID 1101).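 Further: HEK293 cells carrying a splicing-competent luciferase reporter gene; test concentration not given here.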 The settings on record: luminescence, 24 h, higher = more signal, called active from +8 up or from −8 down.
The target in assay [15] is Fibroblast growth factor 10 (Homo sapiens) (UniProt O15520). As to the kind of experiment: FGF10 binders on small-molecule microarrays, primary screen, biochemical, small-molecule microarray, 635 nm fluorescence (AID 1102). The settings on record: FGF10 binding, fluorescence 635 nm, higher = more signal.
Chain of Fibroblast growth factor 10 (Homo sapiens) (O15520 whole entry, looked up): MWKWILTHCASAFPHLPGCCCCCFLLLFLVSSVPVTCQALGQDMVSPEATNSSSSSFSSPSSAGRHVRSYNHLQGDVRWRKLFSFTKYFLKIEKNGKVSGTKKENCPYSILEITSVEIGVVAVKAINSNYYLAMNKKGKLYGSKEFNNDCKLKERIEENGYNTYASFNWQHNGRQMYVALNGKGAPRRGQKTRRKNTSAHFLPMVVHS
The subject of assay [16] is glycogen synthase kinase-3 (GSK3A per assay name; protocol says GSK3B). As to the kind of experiment: GSK3 binders on small-molecule microarrays, primary screen, biochemical, small-molecule microarray, 635 nm fluorescence, GSK3A (AID 1103). Further: the record names both GSK3A and GSK3B. The settings on record: small-molecule microarray binding, fluorescence 635 nm; higher = more signal.
In assay [17] the target is Epidermal growth factor receptor (Homo sapiens) (UniProt P00533). The assay is described as follows: EGFR binders on small-molecule microarrays, primary screen, biochemical, small-molecule microarray, 635 nm fluorescence (AID 1104).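 Further: score merges 667 nm emission intensity with spot signal to noise over triplicate slides.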 The settings on record: EGFR binding, higher = more signal.
Chain of Epidermal growth factor receptor (Homo sapiens) (P00533 whole entry, looked up): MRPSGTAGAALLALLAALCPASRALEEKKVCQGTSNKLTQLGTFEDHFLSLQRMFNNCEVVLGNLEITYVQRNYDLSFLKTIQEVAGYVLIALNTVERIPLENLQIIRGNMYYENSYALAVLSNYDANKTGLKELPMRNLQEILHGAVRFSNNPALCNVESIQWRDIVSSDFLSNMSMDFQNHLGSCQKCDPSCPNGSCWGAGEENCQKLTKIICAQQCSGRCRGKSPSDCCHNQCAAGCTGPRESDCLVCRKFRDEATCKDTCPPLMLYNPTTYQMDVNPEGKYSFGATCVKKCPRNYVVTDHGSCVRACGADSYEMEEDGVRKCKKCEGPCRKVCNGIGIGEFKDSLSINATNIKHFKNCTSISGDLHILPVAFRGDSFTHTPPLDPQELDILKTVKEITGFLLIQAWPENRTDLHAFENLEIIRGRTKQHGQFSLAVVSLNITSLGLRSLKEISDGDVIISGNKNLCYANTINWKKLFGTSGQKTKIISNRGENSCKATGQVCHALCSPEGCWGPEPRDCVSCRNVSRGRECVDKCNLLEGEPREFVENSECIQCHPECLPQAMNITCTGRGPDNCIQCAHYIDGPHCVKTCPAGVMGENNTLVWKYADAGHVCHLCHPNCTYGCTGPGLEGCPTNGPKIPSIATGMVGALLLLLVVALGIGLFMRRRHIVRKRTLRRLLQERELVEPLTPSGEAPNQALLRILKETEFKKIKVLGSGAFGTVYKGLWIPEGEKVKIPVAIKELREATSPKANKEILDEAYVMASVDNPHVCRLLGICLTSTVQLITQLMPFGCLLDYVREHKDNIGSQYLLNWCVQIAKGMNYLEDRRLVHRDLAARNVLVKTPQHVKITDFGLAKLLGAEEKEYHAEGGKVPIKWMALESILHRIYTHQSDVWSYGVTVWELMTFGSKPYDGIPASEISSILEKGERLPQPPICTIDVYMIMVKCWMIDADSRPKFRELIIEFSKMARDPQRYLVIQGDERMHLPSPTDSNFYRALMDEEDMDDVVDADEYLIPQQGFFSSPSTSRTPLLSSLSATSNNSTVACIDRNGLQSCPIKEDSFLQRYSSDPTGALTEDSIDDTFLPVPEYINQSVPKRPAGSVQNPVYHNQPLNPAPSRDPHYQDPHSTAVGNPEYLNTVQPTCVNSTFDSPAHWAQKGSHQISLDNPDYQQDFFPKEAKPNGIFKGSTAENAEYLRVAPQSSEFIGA
Assay [18] deals with Follistatin-related protein 3 (Homo sapiens) (UniProt O95633). As to the kind of experiment: FSTL3 binders on small-molecule microarrays, primary screen, biochemical, small-molecule microarray, 635 nm fluorescence (AID 1105).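 Further: score merges emission near 667 nm and signal to noise per printed spot across three slides.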 The settings on record: FSTL3 binding, higher = more signal.
Chain of Follistatin-related protein 3 (Homo sapiens) (O95633 whole entry, looked up): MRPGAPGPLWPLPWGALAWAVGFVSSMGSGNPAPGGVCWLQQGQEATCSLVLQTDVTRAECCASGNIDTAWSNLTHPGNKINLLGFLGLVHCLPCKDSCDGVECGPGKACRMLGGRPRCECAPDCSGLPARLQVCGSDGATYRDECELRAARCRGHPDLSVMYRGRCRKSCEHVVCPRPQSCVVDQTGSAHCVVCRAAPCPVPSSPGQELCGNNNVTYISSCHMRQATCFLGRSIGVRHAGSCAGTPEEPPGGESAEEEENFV
Assay [19] deals with Dickkopf-related protein 1 (Homo sapiens) (UniProt O94907). As to the kind of experiment: DKK1 binders on small-molecule microarrays, primary screen, biochemical, small-molecule microarray, 635 nm fluorescence scan (AID 1106).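 Further: score merges emission near 667 nm with signal to noise over three replicate slides.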 The settings on record: DKK1 binding, higher = more signal.
Chain of Dickkopf-related protein 1 (Homo sapiens) (O94907 whole entry, looked up): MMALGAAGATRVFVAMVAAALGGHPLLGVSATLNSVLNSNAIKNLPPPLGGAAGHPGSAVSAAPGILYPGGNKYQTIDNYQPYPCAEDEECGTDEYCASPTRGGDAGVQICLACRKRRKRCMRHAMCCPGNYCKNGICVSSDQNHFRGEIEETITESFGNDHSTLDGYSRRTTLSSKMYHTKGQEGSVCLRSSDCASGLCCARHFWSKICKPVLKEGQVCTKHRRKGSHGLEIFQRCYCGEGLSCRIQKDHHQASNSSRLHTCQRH
For assay [20], the system named is Inhibin beta A chain (activin A). As to the kind of experiment: INHBA (activin A) binders on microarrays, primary screen, biochemical, small-molecule microarray, 635 nm fluorescence scan (AID 1107).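 Further: mouse activin A protein probed at 4.33 µg/mL on printed slides; score merges bound-protein fluorescence near 667 nm with spot signal-to-noise.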 The settings on record: small-molecule microarray binding, higher = more signal.

Activity calls are given as the source filed them.

Chain of Neurogenic locus notch homolog protein 3 (Homo sapiens) (Q9UM47 whole entry, looked up): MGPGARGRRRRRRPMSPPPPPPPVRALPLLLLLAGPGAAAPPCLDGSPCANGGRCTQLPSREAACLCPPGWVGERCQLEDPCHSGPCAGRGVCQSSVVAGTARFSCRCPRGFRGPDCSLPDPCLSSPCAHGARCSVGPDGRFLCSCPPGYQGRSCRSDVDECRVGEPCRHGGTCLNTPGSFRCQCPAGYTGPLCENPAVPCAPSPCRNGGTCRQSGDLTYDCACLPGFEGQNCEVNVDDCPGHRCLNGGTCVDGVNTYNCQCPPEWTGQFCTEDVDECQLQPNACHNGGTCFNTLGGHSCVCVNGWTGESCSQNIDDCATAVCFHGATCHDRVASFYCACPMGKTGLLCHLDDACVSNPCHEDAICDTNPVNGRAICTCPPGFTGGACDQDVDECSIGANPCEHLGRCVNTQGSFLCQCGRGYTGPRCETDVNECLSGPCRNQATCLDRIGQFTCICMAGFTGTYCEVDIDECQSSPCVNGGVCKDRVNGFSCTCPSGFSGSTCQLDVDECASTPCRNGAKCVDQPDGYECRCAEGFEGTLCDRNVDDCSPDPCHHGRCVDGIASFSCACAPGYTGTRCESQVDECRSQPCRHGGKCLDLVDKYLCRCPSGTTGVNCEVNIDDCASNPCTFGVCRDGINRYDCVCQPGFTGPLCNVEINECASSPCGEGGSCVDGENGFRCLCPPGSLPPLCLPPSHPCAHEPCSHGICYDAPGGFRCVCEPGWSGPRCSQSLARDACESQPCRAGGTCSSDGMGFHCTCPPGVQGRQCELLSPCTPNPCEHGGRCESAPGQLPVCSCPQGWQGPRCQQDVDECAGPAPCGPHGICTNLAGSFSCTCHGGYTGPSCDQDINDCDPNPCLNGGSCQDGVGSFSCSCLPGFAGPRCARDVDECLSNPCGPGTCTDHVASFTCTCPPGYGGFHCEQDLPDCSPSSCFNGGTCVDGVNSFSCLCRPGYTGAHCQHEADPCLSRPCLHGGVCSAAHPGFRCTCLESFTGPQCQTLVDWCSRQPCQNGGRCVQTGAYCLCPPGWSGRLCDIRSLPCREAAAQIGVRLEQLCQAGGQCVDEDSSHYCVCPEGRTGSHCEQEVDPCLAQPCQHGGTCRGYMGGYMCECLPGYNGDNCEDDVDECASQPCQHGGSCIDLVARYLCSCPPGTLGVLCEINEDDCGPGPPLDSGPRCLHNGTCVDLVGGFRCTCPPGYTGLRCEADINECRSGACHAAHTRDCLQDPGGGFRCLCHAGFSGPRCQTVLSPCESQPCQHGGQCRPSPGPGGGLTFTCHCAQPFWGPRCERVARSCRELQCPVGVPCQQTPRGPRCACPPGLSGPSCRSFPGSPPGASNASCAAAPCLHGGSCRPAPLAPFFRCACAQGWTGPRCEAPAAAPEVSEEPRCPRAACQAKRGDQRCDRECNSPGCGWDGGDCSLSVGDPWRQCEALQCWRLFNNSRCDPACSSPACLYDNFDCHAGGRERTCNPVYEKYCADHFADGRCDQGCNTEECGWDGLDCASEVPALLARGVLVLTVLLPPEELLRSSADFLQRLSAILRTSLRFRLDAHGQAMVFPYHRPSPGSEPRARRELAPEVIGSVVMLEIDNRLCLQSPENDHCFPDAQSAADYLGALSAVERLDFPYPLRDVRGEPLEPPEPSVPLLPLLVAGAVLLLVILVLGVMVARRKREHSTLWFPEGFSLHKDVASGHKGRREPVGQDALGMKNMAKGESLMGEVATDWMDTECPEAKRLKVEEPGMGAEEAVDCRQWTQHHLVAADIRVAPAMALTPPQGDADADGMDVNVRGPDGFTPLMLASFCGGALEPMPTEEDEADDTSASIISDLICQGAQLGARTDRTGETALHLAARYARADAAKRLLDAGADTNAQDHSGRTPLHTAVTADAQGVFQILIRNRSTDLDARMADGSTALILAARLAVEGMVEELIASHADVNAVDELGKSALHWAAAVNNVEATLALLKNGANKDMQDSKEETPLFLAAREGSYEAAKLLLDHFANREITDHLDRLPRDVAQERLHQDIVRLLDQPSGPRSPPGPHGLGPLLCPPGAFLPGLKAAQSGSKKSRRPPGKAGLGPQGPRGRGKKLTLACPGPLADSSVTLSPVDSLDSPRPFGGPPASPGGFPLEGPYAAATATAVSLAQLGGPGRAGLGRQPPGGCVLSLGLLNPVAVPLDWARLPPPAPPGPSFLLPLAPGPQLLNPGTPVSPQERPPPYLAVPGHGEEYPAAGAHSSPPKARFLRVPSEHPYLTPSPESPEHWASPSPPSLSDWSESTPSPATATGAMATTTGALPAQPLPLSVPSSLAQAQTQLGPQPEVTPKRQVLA

For the compound `COC(=O)CC=C[C@@H](C)[C@@H](C=NOC[C@@H](O)[C@H]1O[C@@H]2OC(C)(C)O[C@@H]2[C@H]1O)NS(=O)(=O)c1ccc(C)cc1`, the composite z-score in assay [1] is 0.601; in assay [5], 0.308; in assay [7], 0.0528; in assay [8] it was 0.974; in [9], 0.638; in [10], -0.0553. For the same compound, the composite z-score in assay [11] was 0.698; in [12], -0.251; in assay [13], -0.614; in [15] it was 0.504; in [16] it was 0.471; in assay [17], 0.419. Also, the composite z-score in [18] was 0.427; in assay [19], 0.653; in assay [20], -0.0684. The z-score in assay [2] was -0.684 (inactive); in [3], -0.137 (inactive); in [4], -0.408 (inactive); in assay [6] it was 0.445 (inactive); in assay [14] it was 0.318 (inactive).

As to `C[C@H](ON=C1[C@H]2CCn3c(=O)n(-c4ccccc4)c(=O)n3[C@H]2[C@H](O)[C@@H]2O[C@H]12)c1cn([C@H](CO)Cc2ccccc2)nn1`, the composite z-score in assay [1] is 0.171; in assay [5], 0.664; in [7], -0.175; in [8], 0.222; in [9], 0.518; in [10], 0.0544. Besides, the composite z-score is -0.0041 in [11]; -0.15 in assay [12]; -0.519 in [13]; 0.513 in assay [15]; 0.266 in assay [16]; 0.377 in assay [17]. In addition, the composite z-score in assay [18] was determined as 0.659; in [19], 0.559; in assay [20], 0.437. Besides, the z-score in assay [2] is -0.915 (inactive); in assay [3], -0.348 (inactive); in [4], -0.173 (inactive); in assay [6], 0.547 (inactive); in [14], -0.421 (inactive).

For `CO[C@@H]1COC(=O)CC=C[C@H](C)[C@H](OC)COC(=O)[C@H](C)NC(=O)CC=C[C@H]1C`, the composite z-score was 1.53 in [1]; -0.207 in assay [5]; -0.228 in assay [7]; 1.83 in assay [8]; 0.273 in assay [9]; -0.0109 in [10]. Also, the composite z-score in assay [11] is 0.657; in [12] it was -0.546; in [13], -1.31; in assay [15], 0.616; in assay [16], 0.918; in assay [17], 0.745. For the same compound, the composite z-score in [18] worked out at 1.44; in assay [19], 1.18; in assay [20], 1.74. The z-score in assay [2] is 0.419 (inactive); in assay [3], -0.245 (inactive); in assay [4], 0.329 (inactive); in [6], 1.2 (inactive); in assay [14], 0.671 (inactive).

`O=C1C[C@@H](O)[C@@H](O)[C@@H]2[C@@H]3C(=O)N(C[C@@H]4CCCO4)C(=O)[C@@H]3CC[C@H]12`: the composite z-score is 0.578 in assay [1]; 0.493 in [5]; -0.108 in assay [7]; 0.394 in assay [8]; 0.652 in assay [9]; -0.0118 in [10]. Moreover, the composite z-score is 0.379 in assay [11]; -0.273 in assay [12]; -0.577 in assay [13]; 0.508 in [15]; 0.671 in [16]; 0.531 in assay [17]. The composite z-score in assay [18] is 0.601; in [19] it was 0.542; in [20], -0.161. The z-score was 0.788 (inactive) in assay [2]; -0.563 (inactive) in [3]; 0.672 (inactive) in assay [4]; 0.701 (inactive) in assay [6]; 0.32 (inactive) in [14].

Consider `C#CCCCON=C1C[C@@H](O)[C@@H](O)[C@@H]2[C@@H]3C(=O)N(CC)C(=O)[C@@H]3CC[C@@H]12`, for which the composite z-score in assay [1] was 0.677; in assay [5], 0.187; in assay [7] it was -0.0478; in assay [8], 0.167; in assay [9] it was 0.426; in [10], -0.0972. The composite z-score is 0.254 in assay [11]; -0.129 in [12]; -0.697 in assay [13]; 1.18 in [15]; 0.545 in assay [16]; 0.631 in assay [17]. Further, the composite z-score was 0.496 in assay [18], 0.628 in assay [19] and -0.236 in [20]. Besides, the z-score in assay [2] was -0.0246 (inactive); in [3] it was 0.267 (inactive); in assay [4], 1.25 (inactive); in assay [6], 0.439 (inactive); in assay [14], 0.401 (inactive).

With `C#CCCCON=C1C[C@@H](O)[C@@H](O)[C@@H]2[C@@H]3C(=O)N(c4ccc(F)cc4F)C(=O)[C@@H]3CC[C@H]12`, the composite z-score in assay [1] was 1.43; in [5], 2.13; in assay [7], -0.226; in assay [8], 0.844; in assay [9], 0.793; in [10], -0.0187. Moreover, the composite z-score was 0.87 in assay [11]; -0.177 in [12]; -0.86 in assay [13]; 0.947 in assay [15]; 0.678 in [16]; 0.403 in [17]. Besides, the composite z-score is 0.432 in assay [18], 0.978 in assay [19] and -0.185 in assay [20]. The z-score in assay [2] is -0.989 (inactive); in assay [3], -1.41 (inactive); in assay [4], -1.5 (inactive); in assay [6], 0.534 (inactive); in assay [14] it was -1.35 (inactive).

For `COc1cccc([C@H]2Oc3ccc(OC)cc3C(=NOC[C@@H](C)[C@H](OCc3ccccc3)C(C)C)[C@@H]2O)c1`, the composite z-score in assay [1] is 0.169; in assay [5] it was 0.77; in [7] it was -0.341; in assay [8], 0.0758; in assay [9], 0.0869; in [10] it was 0.0229. Besides, the composite z-score in [11] is -0.0088; in [12] it was 0.197; in assay [13], 0.101; in assay [15], 0.325; in [16], 0.332; in assay [17], -0.168. Also, the composite z-score in [18] stood at 0.242; in assay [19], 0.304; in [20], 0.0185. The z-score in [2] is 0.0741 (inactive); in assay [3], 0.399 (inactive); in [4] it was 0.588 (inactive); in assay [6] it was -0.0364 (inactive); in assay [14] it was -0.171 (inactive).

Turning to `CC(C)[C@@H](OCc1ccccc1)[C@H](C)C=NOC[C@@H](O)COCc1ccco1`, the composite z-score in assay [1] was -0.0832; in [5], -0.425; in assay [7] it was -0.364; in assay [8] it was 0.0964; in [9], -0.0957; in assay [10], -0.357. Moreover, the composite z-score in assay [11] is -0.887; in [12] it was -0.869; in assay [13], -0.666; in [15] it was -0.557; in [16], -0.279; in [17] it was -1.11. Further, the figures for the composite z-score in [18], in [19] and in assay [20] were -0.94, -1.62 and -3.73, respectively. The z-score was -1.64 (inactive) in [2]; -4.1 (inactive) in [3]; -1.15 (inactive) in assay [4]; 0.799 (inactive) in assay [6]; -0.129 (inactive) in assay [14].

On to `C[C@@H]1C=CCC(=O)OC[C@H]2O[C@@H](C=C[C@@H]2O)[C@H](C)C=CCC(=O)OC1`, for which the composite z-score was 1.55 in assay [1]; -1.24 in [5]; -0.254 in assay [7]; 1.86 in [8]; 0.595 in assay [9]; -0.0455 in assay [10]. The composite z-score in assay [11] is 1.29; in assay [12], -0.594; in assay [13], -1.55; in assay [15], 1.1; in assay [16], 0.963; in assay [17], 1.23. The values for the composite z-score in assay [18], in [19] and in assay [20] were 1.59, 1.53 and 1.91, respectively. Further, the z-score in assay [2] was -2.12 (inactive); in assay [3], -1.24 (inactive); in assay [4] it was -0.618 (inactive); in assay [6], -0.293 (inactive); in assay [14] it was -0.813 (inactive).
